Common to all, as to assay: glycan array binding signal (z-score within array); higher = stronger binding
Settings in all cases: glycan notation: IUPAC condensed, linker removed

One experiment addresses Fuc(a1-2)GlcNAc. The method, boiled down:
(§1)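 The binding signal is a Z-score computed within each array. Data were drawn from 3228 arrays in the Consortium for Functional Glycomics database, restricted to those with a known protein sequence. Scores were averaged over arrays of the same protein sequence at different concentrations or buffers, and over linkers, and negative values can be taken as non-binding.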

The target of experiment [1] is Fuc(a1-2)[GalNAc(a1-3)]Gal(b1-4)Glc. The method, boiled down: as §1
Experiment [2] has as its target Gal(a1-3)[Gal(a1-4)]Gal(b1-4)GlcNAc. Summed up: as §1
In experiment [3] the target is Gal(b1-3)[Neu5Ac(b2-6)]GalNAc. Summed up:
as §1

Another experiment has as its target Gal(b1-4)GlcNAc. The method, boiled down:
as §1

For experiment [4], the target named is Gal(b1-4)GlcNAc(b1-2)Man(a1-3)[Gal(b1-4)GlcNAc(b1-2)Man(a1-6)]Man(b1-4)GlcNAc(b1-4)GlcNAc. Summed up: as §1
The target in experiment [5] is Gal(b1-4)GlcNAc(b1-3)Gal(b1-4)GlcNAc(b1-3)Gal(b1-4)GlcNAc. The method, boiled down: as §1
For experiment [6], the target named is Gal(b1-4)GlcNAc(b1-3)GalNAc. Summed up:
as §1

The target in experiment [7] is Gal(b1-4)GlcNAc(b1-3)[Gal(b1-4)GlcNAc(b1-6)]GalNAc. The method, boiled down: as §1
For experiment [8], the target named is Gal(b1-4)GlcNAc(b1-6)[Gal(b1-3)]GalNAc. Summed up: as §1
Another experiment deals with GalNAc(a1-3)GalNAc. The method, boiled down:
as §1

For experiment [9], the target named is GalNAc(b1-3)Gal(a1-4)Gal(b1-4)GlcNAc. The method, boiled down: as §1
The target in the next experiment is Glc(b1-6)Glc. The method, boiled down: as §1
The target in experiment [10] is GlcNAc(b1-3)Gal(b1-4)GlcNAc. The method, boiled down:
as §1

The target of experiment [11] is GlcNAc(b1-4)GlcNAc(b1-4)GlcNAc(b1-4)GlcNAc(b1-4)GlcNAc(b1-4)GlcNAc. The method, boiled down: as §1
The next experiment concerns the target GlcNAc(b1-6)GalNAc. Summed up: as §1
For experiment [12], the target named is Man(a1-2)Man(a1-2)Man(a1-3)Man. The method, boiled down: as §1
Experiment [13] has as its target Neu5Ac(a2-3)Gal(b1-4)GlcNAc(b1-3)Gal(b1-4)GlcNAc. Summed up:
as §1

Experiment [14] concerns the target Neu5Ac(a2-3)Gal(b1-4)[Fuc(a1-3)]GlcNAc6S. The method, boiled down: as §1
For the next experiment, the target named is Neu5Ac(a2-3)GalNAc. Summed up:
as §1

For experiment [15], the target named is Neu5Ac(a2-3)GalNAc(b1-4)GlcNAc. The method, boiled down:
as §1

The target of experiment [16] is Neu5Ac(a2-8)Neu5Ac(a2-8)Neu5Ac(a2-3)[GalNAc(b1-4)]Gal(b1-4)Glc. Summed up:
as §1

The target of the next experiment is Neu5Gc(a2-3)Gal(b1-4)Glc. The method, boiled down: as §1
Another experiment concerns the target Neu5Gc(a2-6)GalNAc. The method, boiled down:
as §1

About 410 targets per protein were measured; listed, in parts, are those with the strongest signals and a random draw of the rest.

B1: RSVL (Crotalus atrox), P21963 (protein)
chain: NNCPLDWLPMNGLCYKIFNQLKTWEDAEMFCRKYKPGCHLASFHRYGESLEIAEYISDYHKGQENVWIGLRDKKKDFSWEWTDRSCTDYLTWDKNQPDHYQNKEFCVELVSLTGYRLWNDQVCESKDAFLCQCKF
Consider B1, for which the “glycan array binding signal (z-score)” value with Fuc(a1-2)GlcNAc is -0.364; in [1] it was 1.84; in [2] it was 5.83; in experiment [3], 0.952; in the experiment with Gal(b1-4)GlcNAc, 0.686; in experiment [4] it was 1.49. In addition, the “glycan array binding signal (z-score)” value in experiment [5] was -0.23; in experiment [6], -0.171; in experiment [7] it was 5.41; in [8], 5.05; in the experiment with GalNAc(a1-3)GalNAc it was 4.76; in experiment [9] it was 0.559. Besides, the “glycan array binding signal (z-score)” value was -0.364 with Glc(b1-6)Glc; -0.369 in experiment [10]; -0.369 in experiment [11]; 1.02 in the experiment with GlcNAc(b1-6)GalNAc; -0.367 in experiment [12]; -0.365 in experiment [13]. The “glycan array binding signal (z-score)” value is -0.345 in experiment [14]; -0.367 in the experiment with Neu5Ac(a2-3)GalNAc; -0.342 in experiment [15]; -0.362 in experiment [16]; -0.365 with Neu5Gc(a2-3)Gal(b1-4)Glc; -0.366 with Neu5Gc(a2-6)GalNAc.

The values above are taken from the supplement of paper PMC8728848.
